Measured values: the supplement of paper PMC11732987, “Enantioselective OTUD7B fragment discovery through chemoproteomics screening and high-throughput optimisation” (Communications Chemistry, 2025)

Columns and labels:
Experiment in all cases: log2 ratio of Biotin-Ahx-Ub-VS probe labelling (fragment/DMSO); higher = less target engagement (more negative = stronger competition), active = hit call of the paper (q ≤ 0.05, log2 ratio ≤ -1)
Conditions in all cases: compound concentration: 200 uM; treatment time: 3 h
USP19 = molecular target: T1, USP19 (UniProt O94966)
T1 sequence (whole entry): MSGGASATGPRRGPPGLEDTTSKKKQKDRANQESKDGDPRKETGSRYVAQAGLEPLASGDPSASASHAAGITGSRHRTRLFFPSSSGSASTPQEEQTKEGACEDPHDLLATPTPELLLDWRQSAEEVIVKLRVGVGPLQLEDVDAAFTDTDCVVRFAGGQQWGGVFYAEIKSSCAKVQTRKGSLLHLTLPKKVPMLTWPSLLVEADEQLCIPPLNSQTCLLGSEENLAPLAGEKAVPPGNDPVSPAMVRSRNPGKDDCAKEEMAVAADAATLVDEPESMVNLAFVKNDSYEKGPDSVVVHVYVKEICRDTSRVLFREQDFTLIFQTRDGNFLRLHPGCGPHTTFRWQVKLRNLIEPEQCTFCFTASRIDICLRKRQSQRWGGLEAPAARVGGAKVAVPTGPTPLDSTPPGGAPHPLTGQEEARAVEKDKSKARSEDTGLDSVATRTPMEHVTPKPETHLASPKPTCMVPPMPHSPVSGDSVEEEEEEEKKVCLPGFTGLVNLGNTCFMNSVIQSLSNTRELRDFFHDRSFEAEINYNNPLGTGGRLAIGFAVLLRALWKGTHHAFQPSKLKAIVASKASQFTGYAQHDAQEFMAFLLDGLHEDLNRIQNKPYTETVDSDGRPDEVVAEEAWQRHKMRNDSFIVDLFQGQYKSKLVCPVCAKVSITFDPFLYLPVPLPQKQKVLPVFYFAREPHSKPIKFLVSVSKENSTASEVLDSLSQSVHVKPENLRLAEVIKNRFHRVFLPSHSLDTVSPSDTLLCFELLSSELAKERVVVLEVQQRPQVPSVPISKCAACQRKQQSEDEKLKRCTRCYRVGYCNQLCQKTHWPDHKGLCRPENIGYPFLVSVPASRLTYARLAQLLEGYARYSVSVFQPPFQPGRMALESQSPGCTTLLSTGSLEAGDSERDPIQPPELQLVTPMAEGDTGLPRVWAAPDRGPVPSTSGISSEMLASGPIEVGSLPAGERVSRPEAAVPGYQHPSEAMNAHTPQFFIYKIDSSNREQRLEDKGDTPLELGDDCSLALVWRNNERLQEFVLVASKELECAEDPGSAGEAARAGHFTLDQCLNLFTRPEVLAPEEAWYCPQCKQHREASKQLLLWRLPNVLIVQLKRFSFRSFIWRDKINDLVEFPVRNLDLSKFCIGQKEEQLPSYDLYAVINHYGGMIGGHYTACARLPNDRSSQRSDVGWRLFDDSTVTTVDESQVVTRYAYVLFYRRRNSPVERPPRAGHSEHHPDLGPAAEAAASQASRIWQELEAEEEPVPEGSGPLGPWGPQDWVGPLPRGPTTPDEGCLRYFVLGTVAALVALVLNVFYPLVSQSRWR
Summary of the method: (§1)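 Average log2 ratios of fragment over vehicle were obtained by unpaired t-test from global-median-normalised Spectronaut label-free quantities. Proteins with ≥2 unique peptides were included. HEK293T lysate (495 µg per sample) was treated in triplicate with fragment at 200 µM or vehicle for 3 h, then with Biotin-Ahx-Ub-VS at 0.5 µM final for 1 h, and labelled DUBs were NeutrAvidin-enriched and run by diaPASEF LC-MS/MS.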

USP24 = USP24 (UniProt Q9UPU5)
Summary of the method: as §1

USP25 = molecular target: T2, USP25 (UniProt Q9UHP3)
T2 sequence (whole entry): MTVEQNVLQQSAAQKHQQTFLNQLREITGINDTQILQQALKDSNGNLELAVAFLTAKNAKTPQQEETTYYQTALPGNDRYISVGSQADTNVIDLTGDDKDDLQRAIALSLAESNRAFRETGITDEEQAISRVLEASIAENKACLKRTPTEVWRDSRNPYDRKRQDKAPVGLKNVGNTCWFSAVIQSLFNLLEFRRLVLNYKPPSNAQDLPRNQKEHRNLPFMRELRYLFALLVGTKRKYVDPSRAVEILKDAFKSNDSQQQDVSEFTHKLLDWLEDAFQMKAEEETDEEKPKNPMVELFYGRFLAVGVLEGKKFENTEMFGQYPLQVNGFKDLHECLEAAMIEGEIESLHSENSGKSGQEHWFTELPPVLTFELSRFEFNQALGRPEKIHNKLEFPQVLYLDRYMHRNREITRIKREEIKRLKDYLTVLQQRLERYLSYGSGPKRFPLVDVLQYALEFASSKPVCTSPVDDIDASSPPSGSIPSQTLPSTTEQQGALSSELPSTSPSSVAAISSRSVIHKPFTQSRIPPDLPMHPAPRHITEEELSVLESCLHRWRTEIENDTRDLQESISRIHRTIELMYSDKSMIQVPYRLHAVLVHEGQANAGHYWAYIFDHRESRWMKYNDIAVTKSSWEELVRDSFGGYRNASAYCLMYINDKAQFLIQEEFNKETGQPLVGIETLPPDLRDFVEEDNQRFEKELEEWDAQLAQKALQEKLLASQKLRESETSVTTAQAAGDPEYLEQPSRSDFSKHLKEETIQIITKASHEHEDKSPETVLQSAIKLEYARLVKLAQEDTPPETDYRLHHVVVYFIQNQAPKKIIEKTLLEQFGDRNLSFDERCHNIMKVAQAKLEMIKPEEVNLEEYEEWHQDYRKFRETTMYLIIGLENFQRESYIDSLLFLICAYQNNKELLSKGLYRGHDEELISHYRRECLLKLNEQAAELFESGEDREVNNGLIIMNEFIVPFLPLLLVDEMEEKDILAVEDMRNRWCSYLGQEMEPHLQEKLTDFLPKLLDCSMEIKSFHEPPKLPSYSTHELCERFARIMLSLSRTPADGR
Summary of the method: as §1

USP28 = molecular target: T3, USP28 (UniProt Q96RU2)
T3 sequence (whole entry): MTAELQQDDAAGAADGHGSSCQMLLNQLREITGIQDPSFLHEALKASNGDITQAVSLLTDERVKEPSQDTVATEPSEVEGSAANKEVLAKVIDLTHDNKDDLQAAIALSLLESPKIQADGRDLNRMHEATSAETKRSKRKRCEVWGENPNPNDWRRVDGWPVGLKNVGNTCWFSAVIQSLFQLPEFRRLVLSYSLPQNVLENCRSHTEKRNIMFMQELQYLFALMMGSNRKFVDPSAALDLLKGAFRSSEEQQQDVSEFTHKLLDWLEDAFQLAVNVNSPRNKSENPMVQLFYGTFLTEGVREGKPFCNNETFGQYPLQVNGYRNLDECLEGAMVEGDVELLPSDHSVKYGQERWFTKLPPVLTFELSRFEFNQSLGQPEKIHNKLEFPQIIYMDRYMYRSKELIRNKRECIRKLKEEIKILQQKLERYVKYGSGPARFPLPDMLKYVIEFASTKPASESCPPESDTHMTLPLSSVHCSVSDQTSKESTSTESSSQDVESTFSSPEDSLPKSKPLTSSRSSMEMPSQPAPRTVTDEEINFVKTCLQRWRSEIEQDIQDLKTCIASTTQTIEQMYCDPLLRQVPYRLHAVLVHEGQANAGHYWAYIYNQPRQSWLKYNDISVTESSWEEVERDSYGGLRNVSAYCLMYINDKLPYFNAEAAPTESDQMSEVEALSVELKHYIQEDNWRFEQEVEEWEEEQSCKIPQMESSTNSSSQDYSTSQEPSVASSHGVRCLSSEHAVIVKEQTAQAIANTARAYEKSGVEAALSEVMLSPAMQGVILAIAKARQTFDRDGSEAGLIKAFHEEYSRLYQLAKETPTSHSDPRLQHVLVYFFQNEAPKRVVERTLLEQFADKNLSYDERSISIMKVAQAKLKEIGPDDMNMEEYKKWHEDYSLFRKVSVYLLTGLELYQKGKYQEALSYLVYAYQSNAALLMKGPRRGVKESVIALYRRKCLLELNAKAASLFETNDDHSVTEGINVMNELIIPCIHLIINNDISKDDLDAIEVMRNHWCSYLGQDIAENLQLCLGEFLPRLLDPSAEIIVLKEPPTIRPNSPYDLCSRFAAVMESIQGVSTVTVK
Summary of the method: as §1

Measured: log2 ratio of Biotin-Ahx-Ub-VS probe labelling

Chain of USP24 (Q9UPU5 whole entry): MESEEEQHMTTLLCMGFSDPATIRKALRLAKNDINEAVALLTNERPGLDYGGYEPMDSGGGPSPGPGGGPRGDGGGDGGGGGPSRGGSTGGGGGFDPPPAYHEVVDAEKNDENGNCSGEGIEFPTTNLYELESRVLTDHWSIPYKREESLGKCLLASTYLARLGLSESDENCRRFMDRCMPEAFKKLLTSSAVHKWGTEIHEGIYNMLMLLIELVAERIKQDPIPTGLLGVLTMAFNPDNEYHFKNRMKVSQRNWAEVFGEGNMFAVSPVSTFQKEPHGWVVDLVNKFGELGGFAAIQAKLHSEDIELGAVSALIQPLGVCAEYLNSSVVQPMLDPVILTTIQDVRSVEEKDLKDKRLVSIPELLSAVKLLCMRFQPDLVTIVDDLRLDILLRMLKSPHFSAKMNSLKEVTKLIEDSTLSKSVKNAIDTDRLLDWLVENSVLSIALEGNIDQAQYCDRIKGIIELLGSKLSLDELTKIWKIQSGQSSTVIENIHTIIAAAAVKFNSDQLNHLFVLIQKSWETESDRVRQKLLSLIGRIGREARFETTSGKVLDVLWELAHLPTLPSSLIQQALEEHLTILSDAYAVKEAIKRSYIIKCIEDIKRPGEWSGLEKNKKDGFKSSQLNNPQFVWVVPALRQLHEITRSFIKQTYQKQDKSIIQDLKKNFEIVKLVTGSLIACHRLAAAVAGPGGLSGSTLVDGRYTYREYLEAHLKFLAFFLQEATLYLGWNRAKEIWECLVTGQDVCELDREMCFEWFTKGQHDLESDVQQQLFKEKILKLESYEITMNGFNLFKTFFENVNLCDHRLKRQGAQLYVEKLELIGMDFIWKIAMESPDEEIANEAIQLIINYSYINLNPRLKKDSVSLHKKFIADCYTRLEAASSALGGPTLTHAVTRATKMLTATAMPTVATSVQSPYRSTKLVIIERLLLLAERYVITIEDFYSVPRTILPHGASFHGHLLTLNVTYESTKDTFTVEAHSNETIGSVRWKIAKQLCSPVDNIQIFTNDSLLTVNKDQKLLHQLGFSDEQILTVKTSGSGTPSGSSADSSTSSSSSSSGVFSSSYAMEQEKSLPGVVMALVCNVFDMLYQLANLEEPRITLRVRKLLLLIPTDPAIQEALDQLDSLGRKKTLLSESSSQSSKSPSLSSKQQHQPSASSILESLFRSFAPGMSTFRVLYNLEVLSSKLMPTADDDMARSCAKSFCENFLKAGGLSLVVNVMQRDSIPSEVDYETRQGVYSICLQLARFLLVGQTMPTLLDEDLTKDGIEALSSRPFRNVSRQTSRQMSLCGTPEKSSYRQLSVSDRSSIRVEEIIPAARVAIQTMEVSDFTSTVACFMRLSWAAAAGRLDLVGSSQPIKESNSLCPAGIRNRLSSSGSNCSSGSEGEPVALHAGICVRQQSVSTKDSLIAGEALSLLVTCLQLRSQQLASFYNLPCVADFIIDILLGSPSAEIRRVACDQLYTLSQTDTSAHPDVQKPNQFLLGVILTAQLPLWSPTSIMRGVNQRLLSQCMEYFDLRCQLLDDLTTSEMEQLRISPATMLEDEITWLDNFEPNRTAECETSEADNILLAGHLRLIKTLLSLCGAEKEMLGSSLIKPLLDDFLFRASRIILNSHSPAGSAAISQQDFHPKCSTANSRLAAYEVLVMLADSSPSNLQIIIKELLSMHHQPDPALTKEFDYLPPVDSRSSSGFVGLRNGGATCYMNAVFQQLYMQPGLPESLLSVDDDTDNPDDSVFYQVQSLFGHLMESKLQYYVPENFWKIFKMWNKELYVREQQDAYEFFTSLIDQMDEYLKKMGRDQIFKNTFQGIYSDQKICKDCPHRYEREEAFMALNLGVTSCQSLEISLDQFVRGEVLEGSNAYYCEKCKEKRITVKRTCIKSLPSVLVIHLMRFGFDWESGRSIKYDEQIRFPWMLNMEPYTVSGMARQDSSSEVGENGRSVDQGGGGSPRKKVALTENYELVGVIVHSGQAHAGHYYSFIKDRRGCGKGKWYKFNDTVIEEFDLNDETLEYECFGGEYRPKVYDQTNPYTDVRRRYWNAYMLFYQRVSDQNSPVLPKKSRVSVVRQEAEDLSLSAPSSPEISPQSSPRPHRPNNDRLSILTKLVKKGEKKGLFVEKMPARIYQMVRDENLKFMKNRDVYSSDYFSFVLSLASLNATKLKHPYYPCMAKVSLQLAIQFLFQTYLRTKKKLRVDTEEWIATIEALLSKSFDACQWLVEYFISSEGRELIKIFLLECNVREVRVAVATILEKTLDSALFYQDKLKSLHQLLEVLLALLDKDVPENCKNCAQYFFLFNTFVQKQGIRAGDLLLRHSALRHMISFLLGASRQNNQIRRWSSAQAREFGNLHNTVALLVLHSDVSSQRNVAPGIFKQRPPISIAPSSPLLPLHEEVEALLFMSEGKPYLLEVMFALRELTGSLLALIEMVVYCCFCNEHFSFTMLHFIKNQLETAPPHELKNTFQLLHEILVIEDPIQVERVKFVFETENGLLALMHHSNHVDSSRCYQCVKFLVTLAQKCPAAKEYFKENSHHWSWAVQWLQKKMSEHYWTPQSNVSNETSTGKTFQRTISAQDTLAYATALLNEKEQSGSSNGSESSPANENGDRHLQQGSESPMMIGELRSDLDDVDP

Cl.Cn1nccc1C(NC(=O)CCl)c1ccccc1 (centres undefined)
inactive: USP19 -0.0802 | USP24 -0.00471 | USP25 -0.455 | USP28 -0.472
